# Publication PMC4336329 (PLoS ONE, 2015)
# In all, about 310,000 compounds went through this assay and about 14,000 (4.5%) showed an effect of 50% or more. The effect is printed as a negative number. The sample as a whole holds a higher share of strong results than the screen did.
# Target: human ether-à-go-go-related gene (hERG) potassium channel (human, UniProt Q12809)
# Test: primary screen, population patch clamp on CHO cells stably expressing hERG; higher = less effect of the substance
# 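Also: peak tail current of the secondary pulse compared with the same well before compound.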
# Chain of human ether-à-go-go-related gene (hERG) potassium channel (Q12809 whole entry, looked up): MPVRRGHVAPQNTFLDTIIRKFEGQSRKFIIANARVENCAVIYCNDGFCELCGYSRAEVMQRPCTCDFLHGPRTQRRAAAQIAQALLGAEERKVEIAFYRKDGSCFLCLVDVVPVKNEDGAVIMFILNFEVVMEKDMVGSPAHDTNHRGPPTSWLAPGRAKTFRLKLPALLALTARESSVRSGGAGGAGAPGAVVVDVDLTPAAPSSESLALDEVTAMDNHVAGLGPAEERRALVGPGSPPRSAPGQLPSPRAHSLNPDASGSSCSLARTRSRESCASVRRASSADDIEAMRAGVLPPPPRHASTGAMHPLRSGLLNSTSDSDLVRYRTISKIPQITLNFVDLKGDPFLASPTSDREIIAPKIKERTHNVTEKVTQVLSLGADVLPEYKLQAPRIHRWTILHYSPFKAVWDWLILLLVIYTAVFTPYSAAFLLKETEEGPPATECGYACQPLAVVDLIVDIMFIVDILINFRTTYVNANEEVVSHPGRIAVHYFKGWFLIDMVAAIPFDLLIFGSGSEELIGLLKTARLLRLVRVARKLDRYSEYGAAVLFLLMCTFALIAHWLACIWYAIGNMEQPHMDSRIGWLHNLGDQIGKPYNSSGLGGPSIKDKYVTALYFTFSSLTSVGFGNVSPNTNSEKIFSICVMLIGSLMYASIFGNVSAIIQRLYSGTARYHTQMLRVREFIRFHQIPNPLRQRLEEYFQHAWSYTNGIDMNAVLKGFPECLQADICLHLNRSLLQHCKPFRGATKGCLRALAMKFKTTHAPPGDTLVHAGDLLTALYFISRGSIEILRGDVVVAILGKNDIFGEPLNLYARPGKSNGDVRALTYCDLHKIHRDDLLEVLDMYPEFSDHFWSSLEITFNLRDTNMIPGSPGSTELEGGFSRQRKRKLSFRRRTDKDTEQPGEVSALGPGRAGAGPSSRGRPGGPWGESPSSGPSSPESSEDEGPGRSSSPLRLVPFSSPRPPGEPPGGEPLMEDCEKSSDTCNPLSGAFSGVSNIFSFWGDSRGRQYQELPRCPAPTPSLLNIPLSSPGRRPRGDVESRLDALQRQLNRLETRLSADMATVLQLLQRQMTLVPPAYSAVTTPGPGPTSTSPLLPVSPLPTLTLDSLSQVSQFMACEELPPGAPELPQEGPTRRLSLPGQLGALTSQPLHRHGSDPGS
row,Structure (SMILES),"hERG current change (%, negative = inhibition) at 10uM [%]"
1,CC(C)OP(=O)(OC(C)C)C(NC(=O)c1ccccc1)C(N)=O (stereo not drawn),-3.65
2,CC(C)(C)c1ccc(NC(=O)CN2C(=O)NC(C)(C3CC3)C2=O)cc1 (stereo not drawn),-25.5
3,Cc1ccccc1S(=O)(=O)Cc1ccc(C(=O)NCCN(C)Cc2ccccc2)o1,-48.5
4,CC(=O)OC1COC(n2ccc3cc([N+](=O)[O-])ccc32)C(OC(C)=O)C1OC(C)=O (stereo not drawn),-12.2
5,O=C(C1CCCN(c2ncnc3c2nc2n3CCCCC2)C1)N1CCN(c2ccc(F)cc2)CC1 (stereo not drawn),-66.8
6,Cc1ccc2nc(CSc3nnc(-c4ccco4)n3-c3ccccc3)cc(=O)n2c1,-21.1
7,COC(=O)C(C)N=Cc1ccccc1 (stereo not drawn),12.9
8,CC(=O)c1ccc(N2CCN(C(=O)c3n[nH]c4ccccc34)CC2)cc1,-34.3
9,O=C(NC1CCCC1)C(c1ccncc1)N(C(=O)c1csnn1)c1ccccc1 (stereo not drawn),15.1
10,CCOC(=O)C(O)(c1ccc(NC(=S)NC(=O)c2ccc(Cl)cc2Cl)c(C)c1)C(F)(F)F (stereo not drawn),27.4
11,O=C(NCCCN1CCCCC1)c1ccc2c(c1)NC(=O)c1ccccc1S2,-13.7
12,COc1ccc(CN2CCN(C3CCOCC3)CC2CCO)c(C)c1C (stereo not drawn),-12.4
13,O=C(NC1CC1)C1=C[C@@H](c2ccc(Br)cc2)C[C@@H](OCc2ccc(CO)cc2)O1,-56.4
14,COc1ccc2oc(=O)c(C(=O)NCC3CCCO3)cc2c1 (stereo not drawn),3.67
15,O=C(c1nn(-c2ccccc2)c(=O)c2ccccc12)N1CCN(c2ccccn2)CC1,-16.5
16,O=C(/C=C/c1ccccc1)N/C(=C/c1ccccc1)C(=O)N1CCOCC1,-58.8
17,Cc1ccc(S(=O)(=O)N(Cc2ccccc2)c2ccccc2C(=O)NCc2cccnc2)cc1,-33.2
18,Cc1cccc(C(=O)OCCN2CCOCC2)c1.Cl,12.3
19,N/C(=N/[N+](=O)[O-])N1CCN(C(=O)Oc2ccc([N+](=O)[O-])cc2)CC1,-36.5
20,Cc1ccc(CNC(=O)CCC2CCCN(Cc3cc4ccccc4o3)C2)o1 (stereo not drawn),-69.2
21,Cc1ccccc1OCCC(=O)OCC(=O)NCCNC(=O)COC(=O)CCOc1ccccc1C,4.47
22,COC(=O)c1ccc2c(=O)n(Cc3ccc4c(c3)OCO4)c(=S)[nH]c2c1,16.3

row,Structure (SMILES),"hERG current change (%, negative = inhibition) at 10uM [%]"
1,Cc1oc(-c2ccc(Cl)cc2)nc1CN1CCC(C(=O)NCCCN2CCCC2=O)CC1,-33.9
2,COc1ccc(-c2cc(C(=O)NCc3cn(C)nc3C)c3ccccc3n2)cc1OC,2.61
3,COc1ccc(CN(C(=O)c2cccs2)c2nccs2)cc1OC,-10.9
4,CSc1ncccc1C(=O)OCC(=O)NC(C)(C)C,10.5
5,CC(C)(CO)NC(=O)C(Cc1ccccc1)N1C(=O)c2ccccc2C1=O (stereo not drawn),17
6,Cc1nc(C)c(C(=O)Nc2cccc(C)c2C)o1,-0.939
7,CCOc1c2ccc(C(=O)N[C@H](C)C3CCCCC3)cc2nn1CCOC,-18.2
8,CCOC(=O)c1cnc(SCC(=O)Nc2sc(C)c(C)c2C#N)nc1N,14.2
9,Cc1ccn2c(CNCCCn3cccn3)c(C(=O)N3CCCCCC3)nc2c1,-23.4
10,C=CCNC(=O)c1ccc(CN(c2ccc(OCC)cc2)S(=O)(=O)c2ccc(C)cc2)cc1,-62
11,Cc1nc2cc(-c3ccc(Cl)cc3)nn2c(C)c1CCC(=O)NCc1ccco1,-41.9
12,Cc1ccc(-c2csc3ncnc(N4CCN(C(=O)c5ccco5)CC4)c23)cc1,-89.9
13,O=C(NCc1ccccc1Cl)C1CCN(S(=O)(=O)N2CCCCC2)CC1,1.33
14,CCOC(=O)CN1C(=O)S/C(=C/c2ccco2)C1=O,9.39
15,COc1ccc(-c2ccc(=O)n(Cc3ccc([N+](=O)[O-])cc3)n2)cc1,-75
16,COc1cccc(CNC(=O)CCC2CCCN(Cc3ccc4c(c3)CCO4)C2)c1 (stereo not drawn),-33.6
17,Cc1ccc(S(=O)(=O)N2CCOCC2)cc1NC(=O)C1=NN(c2ccccc2)C(=O)CC1,-18
18,Cc1nc(N2CCOCC2)c2c(C)c(C(=O)Nc3ccc(C(F)(F)F)cc3)sc2n1,-34.9
19,CCC(OC(=O)c1nsc(Cl)c1Cl)C(=O)NCCc1ccccc1 (stereo not drawn),16
20,COC(C(=O)Nc1ccc(S(=O)(=O)Nc2c(C)cccc2C)cc1)c1ccccc1 (stereo not drawn),-74.6
21,C=C(C)c1cccc(C(C)(C)NC(=O)NCc2ccncc2)c1,-9.41
22,Cc1cc(C)c(OCCN2CCOCC2)c(Cl)c1,8.09

row,Structure (SMILES),"hERG current change (%, negative = inhibition) at 10uM [%]"
1,O=C(COC(=O)c1cc(=O)[nH]c2ccccc12)Nc1ccc(Cl)cn1,6.92
2,O=C(c1ccc(S(=O)(=O)N2CCOCC2)cc1)N1CCN(c2ccccn2)CC1,4.62
3,COc1cc2ccccc2cc1C(=O)Nc1ccccc1N1CCCC1,-4.16
4,COc1cccc(CNS(=O)(=O)c2ccc(S(=O)(=O)N3CCCC3)cc2)c1,7.51
5,COc1cccc(CNC(=O)CCC2CCCN(c3cc(C)nc(N)n3)C2)c1 (stereo not drawn),-63.5
6,CN(c1ccc(OCC(=O)OCC(=O)Nc2ccc(F)cc2)cc1)S(=O)(=O)c1ccc(Cl)cc1,-59.2
7,NC(N)=NS(=O)(=O)c1ccc(NC(=S)NC(=O)c2ccncc2)cc1,2.9
8,CCOC(=O)c1cnc2c(cnn2C)c1NCCCn1ccnc1,-35.9
9,COc1ccc(-c2cc(=O)oc3cc(OC(C)C(=O)NCCCn4ccnc4)ccc23)cc1 (stereo not drawn),-50.8
10,CCc1ccccc1NC(=S)N(CCN1CCCCC1)Cc1ccco1,-46.7
11,Cc1cccn2c(=O)c3cc(C(=O)NC4CCS(=O)(=O)C4)n(Cc4ccccc4)c3nc12 (stereo not drawn),-4.36
12,COc1ccc(CN2CCN(Cc3ccc(Br)cc3)CC2)c(OC)c1OC.O=C(O)C(=O)O,-69.7
13,O=C(CN1C(=O)CSc2ccc(S(=O)(=O)N3CCOCC3)cc21)NCc1cccnc1,6.4
14,CN1C[C@H](C(=O)N[C@]2(C)O[C@@]3(O)[C@@H]4CCCN4C(=O)[C@H](Cc4ccccc4)N3C2=O)CC2c3cccc4[nH]cc(c34)C[C@H]21.O=C(O)C(O)C(O)C(=O)O (stereo partly drawn),2.03
15,O=C(O)C(=O)O.O=C(c1ccccc1)c1ccc(OCC(O)CNCc2ccc(Cl)cc2)cc1 (stereo not drawn),-66.6
16,CCOc1ccc(N(C)S(=O)(=O)c2cc(-c3cc(C)no3)ccc2C(C)C)cc1,4.4
17,CCc1ccc(OCC(O)CN2CCC(CN3C(=O)c4cccc5cccc(c45)C3=O)CC2)cc1.Cl (stereo not drawn),-41.1
18,C/C(CC(=O)Nc1ccccc1[N+](=O)[O-])=N\NC(=O)COc1ccccc1C,-5.65
19,CCOc1ccc(N2C(=O)CN=C2Nc2ccccc2Cl)cc1,-2.73
20,CC(C)C1OC2(C)OC(=N)C1(C#N)C(C#N)(C#N)C2c1ccccc1 (stereo not drawn),2.05
21,COC(=O)c1ccc(COc2cccc3c2CCN(Cc2cccc(C)c2)C3=O)o1,-3.41
22,Cn1cnnc1SCCCN1C(=O)c2cccc3cccc(c23)C1=O,-30.6

row,Structure (SMILES),"hERG current change (%, negative = inhibition) at 10uM [%]"
1,C=C1CCN(c2ccc(C(=O)NCc3ccc(OC)cc3)cc2[N+](=O)[O-])CC1,-7.55
2,Cc1onc(-c2c(F)cccc2Cl)c1C(=O)OCC(=O)NCc1ccco1,5.77
3,NC(=O)COC(=O)c1ccc(Cl)c(S(=O)(=O)N2CCCCCC2)c1,-4.36
4,CC(COc1ccc(/C=C/c2ccccc2)cc1)[N+](C)(C)C.[I-] (stereo not drawn),-9.04
5,O=C(NCCO)/C(=C\c1ccc2c(c1)OCO2)NC(=O)c1ccc(Br)cc1,-51.9
6,CCN(CC)c1ccc(CNc2nc3ccccc3n2C(C)C)cc1,1.88
7,CCCn1c(SCC(=O)NC2CC2)nnc1-c1ccccn1,-2.29
8,COc1cc(OC)c(C(=O)NCCCn2ccnc2)cc1OC.Cl,13
9,COc1cc(/C=C2/C(=O)ON=C2C)ccc1OCc1ccccc1F,2.22
10,O=C(NCCC(=O)N1CCN(C(=O)c2ccco2)CC1)c1ccc(Br)cc1,-28.6
11,C=CCn1c(O)c(C=NCCCOc2ccc(CC)cc2)c(=O)[nH]c1=S,21.8
12,COc1ccc(NC(=S)N2CCN(C/C=C/c3ccccc3)CC2)cc1,-24.1
13,COc1cc(OC)cc(C(=O)N[C@H](C(=O)Nc2ccc3c(c2)OCO3)C(C)C)c1,11
14,Cc1cccc(Nc2nc(N)nc(CN3CCN(Cc4ccc5c(c4)OCO5)CC3)n2)c1,-75.2
15,COc1ccc(OC)c(NC(=O)c2c3c(nc4ccccc24)CCC3)c1,-21.8
16,COc1ccc(-c2[nH]ncc2CN2CCN(c3ccccn3)CC2)c(OC)c1,-31.5
17,COc1ccccc1C(=O)N(Cc1ccccc1)c1ccc(C)cc1,-2.96
18,Cc1ccc(Oc2ncnc(N)c2[N+](=O)[O-])cc1C,31.8
19,COCCn1c(SC(C)C(=O)Nc2ccc(Cl)cn2)nnc1-c1ccncc1 (stereo not drawn),4.13
20,CC(C)Cn1c(CCCNC(=O)c2ccc(F)cc2)nc2ccccc21,-50.3
21,Cn1c(SCCc2ccc([N+](=O)[O-])cc2)nccc1=O,-59.9
